For 1 sequence, binding signal results are on record in PMC7862700, “An all-to-all approach to the identification of sequence-specific readers for epigenetic DNA modifications on cytosine”.

What all share (assay): DAPPL (digital affinity profiling via proximity ligation, sequencing); 10 mM Tris-HCl pH 7.5, 50 mM NaCl, 1 mM DTT, 4% glycerol, room temperature, 30 min; GST-TFs on glutathione beads, 16-mer random dsDNA library, 0.1% formaldehyde crosslink after washing; high values mean tight binding
One test addresses T1, FEV (Homo sapiens, UniProt Q99581 1-238).
T1 sequence: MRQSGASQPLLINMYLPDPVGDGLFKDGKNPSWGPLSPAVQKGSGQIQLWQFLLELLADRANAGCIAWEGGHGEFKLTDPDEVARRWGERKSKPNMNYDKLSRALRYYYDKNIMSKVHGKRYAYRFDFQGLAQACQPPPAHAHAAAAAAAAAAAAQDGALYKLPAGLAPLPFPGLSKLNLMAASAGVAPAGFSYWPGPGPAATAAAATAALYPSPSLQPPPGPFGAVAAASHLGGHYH
The note with it: protein: recombinant; tags: N-terminal GST; dsDNA, one strand shown. The gist of the method: (§1)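 Pools were built from human transcription factors expressed in yeast as GST fusions, captured on glutathione beads and DNA-barcoded, along with a tag-only sample. Incubation with 200 nmole of a 16-mer random double-stranded DNA library lasted 30 min at room temperature in Tris/NaCl/DTT/glycerol buffer, and was followed by washing, 0.1% formaldehyde crosslinking, proximity ligation, PCR amplification and Illumina NextSeq500 sequencing. Binding signal is the quotient of each hexamer's read frequency for a factor and its frequency for the tag-only sample.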

The next test has as its target ETV5 (Homo sapiens, UniProt P41161 1-510). The following applies: protein: recombinant; tags: N-terminal GST; dsDNA, one strand shown. The gist of the method: as §1
The next test concerns the target HSF1 (Homo sapiens, UniProt Q00613 1-529). The note with it: protein: recombinant; tags: N-terminal GST; chain copies: 3; dsDNA, one strand shown. The gist of the method: as §1
A further test has as its target T2, SPIC (Homo sapiens, UniProt Q8N5J4 1-248).
T2 sequence: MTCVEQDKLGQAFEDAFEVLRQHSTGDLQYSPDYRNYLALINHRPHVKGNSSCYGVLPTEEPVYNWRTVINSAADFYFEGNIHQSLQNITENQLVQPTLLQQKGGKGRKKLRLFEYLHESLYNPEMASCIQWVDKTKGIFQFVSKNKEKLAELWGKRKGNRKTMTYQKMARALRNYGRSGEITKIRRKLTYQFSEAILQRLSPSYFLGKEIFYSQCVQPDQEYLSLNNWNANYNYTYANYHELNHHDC
The following applies: protein: recombinant; tags: N-terminal GST; dsDNA, one strand shown. A digest of the protocol: as §1

The target of another test is ELF4 (Homo sapiens, UniProt Q99607 1-663). The note with it: protein: recombinant; tags: N-terminal GST; dsDNA, one strand shown. A digest of the protocol:
as §1

The next test has as its target T3, ELK4 (Homo sapiens, UniProt P28324-2 1-405).
T3 sequence: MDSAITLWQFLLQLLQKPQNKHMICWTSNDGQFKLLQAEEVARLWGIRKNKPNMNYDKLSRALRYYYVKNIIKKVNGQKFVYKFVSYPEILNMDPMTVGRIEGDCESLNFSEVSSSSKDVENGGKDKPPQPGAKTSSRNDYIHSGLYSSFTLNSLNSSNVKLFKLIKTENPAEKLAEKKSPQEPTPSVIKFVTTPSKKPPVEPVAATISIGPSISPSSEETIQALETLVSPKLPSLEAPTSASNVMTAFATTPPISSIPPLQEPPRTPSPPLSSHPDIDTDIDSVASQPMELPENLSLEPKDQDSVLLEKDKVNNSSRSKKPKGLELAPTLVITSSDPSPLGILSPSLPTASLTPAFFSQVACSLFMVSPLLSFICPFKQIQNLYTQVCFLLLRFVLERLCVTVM
The following applies: protein: recombinant; tags: N-terminal GST; dsDNA, one strand shown. A digest of the protocol: as §1

The target in a further test is T4, ETV2 (Homo sapiens, UniProt O00321 1-342).
T4 sequence: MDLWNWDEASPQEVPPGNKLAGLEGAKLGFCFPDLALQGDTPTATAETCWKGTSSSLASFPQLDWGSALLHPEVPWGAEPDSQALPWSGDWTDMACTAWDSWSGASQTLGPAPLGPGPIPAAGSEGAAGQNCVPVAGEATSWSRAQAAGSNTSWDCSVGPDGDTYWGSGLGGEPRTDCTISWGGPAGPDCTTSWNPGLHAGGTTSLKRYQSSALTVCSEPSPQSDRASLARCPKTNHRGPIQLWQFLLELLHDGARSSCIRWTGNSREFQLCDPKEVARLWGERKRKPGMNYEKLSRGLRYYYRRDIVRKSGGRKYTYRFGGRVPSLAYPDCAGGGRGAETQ
The note with it: protein: recombinant; tags: N-terminal GST; dsDNA, one strand shown. The gist of the method: as §1

Another test addresses T5, ELF3 (Homo sapiens, UniProt P78545 1-371).
T5 sequence: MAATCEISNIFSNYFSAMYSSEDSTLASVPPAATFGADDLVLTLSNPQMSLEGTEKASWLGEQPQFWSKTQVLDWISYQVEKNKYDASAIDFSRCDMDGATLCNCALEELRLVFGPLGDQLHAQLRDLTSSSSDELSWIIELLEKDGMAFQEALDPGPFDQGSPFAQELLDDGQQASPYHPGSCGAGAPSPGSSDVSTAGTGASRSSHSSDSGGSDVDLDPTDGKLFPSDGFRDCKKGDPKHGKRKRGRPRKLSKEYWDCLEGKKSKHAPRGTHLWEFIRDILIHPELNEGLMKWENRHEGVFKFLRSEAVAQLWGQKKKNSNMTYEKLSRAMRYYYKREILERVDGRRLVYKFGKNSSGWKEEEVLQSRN
The following applies: protein: recombinant; tags: N-terminal GST; dsDNA, one strand shown. The gist of the method: as §1

For the next test, the target named is CRX (Homo sapiens, UniProt O43186 1-299). The following applies: protein: recombinant; tags: N-terminal GST; dsDNA, one strand shown. The gist of the method: as §1
Chain of CRX (O43186 whole entry): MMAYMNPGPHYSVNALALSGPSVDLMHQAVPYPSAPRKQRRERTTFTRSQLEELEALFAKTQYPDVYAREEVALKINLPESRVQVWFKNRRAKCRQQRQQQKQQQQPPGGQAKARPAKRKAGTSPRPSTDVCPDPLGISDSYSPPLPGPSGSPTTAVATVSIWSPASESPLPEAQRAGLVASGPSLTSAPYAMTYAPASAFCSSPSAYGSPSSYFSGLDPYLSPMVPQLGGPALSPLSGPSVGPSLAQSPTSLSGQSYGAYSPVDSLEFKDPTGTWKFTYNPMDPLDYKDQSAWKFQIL
For a further test, the target named is ETV1 (Homo sapiens, UniProt P50549 1-477). The following applies: protein: recombinant; tags: N-terminal GST; dsDNA, one strand shown. The gist of the method:
as §1

The next test has as its target T6, ERF (Homo sapiens, UniProt P50548 1-548).
T6 sequence: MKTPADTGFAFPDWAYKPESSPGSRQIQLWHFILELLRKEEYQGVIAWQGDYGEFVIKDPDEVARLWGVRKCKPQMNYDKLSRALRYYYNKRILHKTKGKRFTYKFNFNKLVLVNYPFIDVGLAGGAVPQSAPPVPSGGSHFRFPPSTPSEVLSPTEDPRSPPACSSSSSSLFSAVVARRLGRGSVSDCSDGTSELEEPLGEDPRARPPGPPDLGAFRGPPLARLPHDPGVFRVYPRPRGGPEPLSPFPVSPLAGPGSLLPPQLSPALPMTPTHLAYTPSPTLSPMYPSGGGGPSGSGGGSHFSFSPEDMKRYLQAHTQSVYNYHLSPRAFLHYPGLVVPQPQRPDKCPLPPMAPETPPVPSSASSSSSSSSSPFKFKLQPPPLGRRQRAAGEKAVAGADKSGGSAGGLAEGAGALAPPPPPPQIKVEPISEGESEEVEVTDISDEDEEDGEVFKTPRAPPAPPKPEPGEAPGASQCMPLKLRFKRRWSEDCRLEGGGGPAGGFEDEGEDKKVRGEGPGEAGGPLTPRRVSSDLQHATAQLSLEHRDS
The note with it: protein: recombinant; tags: N-terminal GST; dsDNA, one strand shown. A digest of the protocol:
as §1

The target in a further test is T7, ETV3L (Homo sapiens, UniProt Q6ZN32 1-361).
T7 sequence: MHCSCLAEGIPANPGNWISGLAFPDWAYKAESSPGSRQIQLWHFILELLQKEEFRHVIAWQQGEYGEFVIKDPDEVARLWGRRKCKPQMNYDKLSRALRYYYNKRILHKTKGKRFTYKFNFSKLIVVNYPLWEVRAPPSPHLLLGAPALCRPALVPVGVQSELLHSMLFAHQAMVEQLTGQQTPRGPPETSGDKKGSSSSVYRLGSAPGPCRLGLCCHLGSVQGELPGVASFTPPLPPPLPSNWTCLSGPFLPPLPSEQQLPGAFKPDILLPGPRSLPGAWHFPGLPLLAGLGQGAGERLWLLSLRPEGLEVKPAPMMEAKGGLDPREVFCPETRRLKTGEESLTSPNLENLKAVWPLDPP
The following applies: protein: recombinant; tags: N-terminal GST; dsDNA, one strand shown. A digest of the protocol:
as §1

For another test, the target named is T8, ETS2 (Homo sapiens, UniProt P15036 1-469).
T8 sequence: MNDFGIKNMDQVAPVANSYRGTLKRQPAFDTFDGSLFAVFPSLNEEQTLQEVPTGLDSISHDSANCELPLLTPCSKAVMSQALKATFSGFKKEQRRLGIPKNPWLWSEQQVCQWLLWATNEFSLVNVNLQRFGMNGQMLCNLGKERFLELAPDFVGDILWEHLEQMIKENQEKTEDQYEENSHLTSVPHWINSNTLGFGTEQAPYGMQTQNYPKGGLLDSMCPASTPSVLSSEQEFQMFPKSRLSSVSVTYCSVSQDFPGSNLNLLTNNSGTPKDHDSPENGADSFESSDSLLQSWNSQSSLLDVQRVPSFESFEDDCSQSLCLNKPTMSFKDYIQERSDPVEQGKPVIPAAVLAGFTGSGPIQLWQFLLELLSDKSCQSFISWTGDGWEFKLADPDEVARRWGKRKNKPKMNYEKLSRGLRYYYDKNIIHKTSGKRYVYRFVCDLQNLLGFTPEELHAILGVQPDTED
The note with it: protein: recombinant; tags: N-terminal GST; dsDNA, one strand shown. A digest of the protocol: as §1

The target of a further test is T9, SPDEF (Homo sapiens, UniProt O95238 1-335).
T9 sequence: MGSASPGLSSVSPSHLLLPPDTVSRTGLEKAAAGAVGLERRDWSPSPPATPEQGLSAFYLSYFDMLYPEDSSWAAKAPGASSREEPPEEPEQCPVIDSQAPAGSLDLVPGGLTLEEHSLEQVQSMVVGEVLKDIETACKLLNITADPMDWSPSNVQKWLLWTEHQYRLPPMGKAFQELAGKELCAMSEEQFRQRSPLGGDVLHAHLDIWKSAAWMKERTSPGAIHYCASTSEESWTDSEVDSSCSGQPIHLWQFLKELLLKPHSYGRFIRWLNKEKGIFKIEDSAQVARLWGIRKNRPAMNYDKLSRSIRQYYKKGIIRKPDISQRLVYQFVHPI
The following applies: protein: recombinant; tags: N-terminal GST; dsDNA, one strand shown. A digest of the protocol: as §1

In the next test the target is T10, ETV7 (Homo sapiens, UniProt Q9Y603 1-341).
T10 sequence: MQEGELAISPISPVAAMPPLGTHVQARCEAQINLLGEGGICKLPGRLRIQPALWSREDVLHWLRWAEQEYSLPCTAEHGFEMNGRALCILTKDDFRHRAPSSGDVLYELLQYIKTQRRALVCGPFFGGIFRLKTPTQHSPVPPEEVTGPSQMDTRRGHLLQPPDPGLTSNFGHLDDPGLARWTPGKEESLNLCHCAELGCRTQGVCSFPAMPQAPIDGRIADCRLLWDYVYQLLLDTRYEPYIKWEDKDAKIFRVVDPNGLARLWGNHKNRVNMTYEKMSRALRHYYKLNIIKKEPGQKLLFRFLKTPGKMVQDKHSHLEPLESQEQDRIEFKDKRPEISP
The note with it: protein: recombinant; tags: N-terminal GST; dsDNA, one strand shown. The gist of the method:
as §1

For another test, the target named is T11, ELF5 (Homo sapiens, UniProt Q9UKW6-2 1-255).
T11 sequence: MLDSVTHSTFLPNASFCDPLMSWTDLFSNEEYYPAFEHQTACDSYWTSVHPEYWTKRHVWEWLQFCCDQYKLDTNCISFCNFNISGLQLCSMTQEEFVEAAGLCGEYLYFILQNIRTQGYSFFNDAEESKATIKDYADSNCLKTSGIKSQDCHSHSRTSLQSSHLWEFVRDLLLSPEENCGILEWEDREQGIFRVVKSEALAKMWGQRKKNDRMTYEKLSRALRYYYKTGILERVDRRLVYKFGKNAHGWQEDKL
The following applies: protein: recombinant; tags: N-terminal GST; dsDNA, one strand shown. A digest of the protocol: as §1

A further test deals with T12, ETV3 (Homo sapiens, UniProt P41162-2 1-143).
T12 sequence: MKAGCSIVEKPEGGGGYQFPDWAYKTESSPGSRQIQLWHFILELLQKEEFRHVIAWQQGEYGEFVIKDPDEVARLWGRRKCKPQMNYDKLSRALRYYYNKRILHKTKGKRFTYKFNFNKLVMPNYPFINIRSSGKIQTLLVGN
The note with it: protein: recombinant; tags: N-terminal GST; dsDNA, one strand shown. A digest of the protocol:
as §1

Another test has as its target ETV6 (Homo sapiens, UniProt P41212 1-452). The note with it: protein: recombinant; tags: N-terminal GST; dsDNA, one strand shown. A digest of the protocol: as §1

Chain of HSF1 (Q00613 whole entry): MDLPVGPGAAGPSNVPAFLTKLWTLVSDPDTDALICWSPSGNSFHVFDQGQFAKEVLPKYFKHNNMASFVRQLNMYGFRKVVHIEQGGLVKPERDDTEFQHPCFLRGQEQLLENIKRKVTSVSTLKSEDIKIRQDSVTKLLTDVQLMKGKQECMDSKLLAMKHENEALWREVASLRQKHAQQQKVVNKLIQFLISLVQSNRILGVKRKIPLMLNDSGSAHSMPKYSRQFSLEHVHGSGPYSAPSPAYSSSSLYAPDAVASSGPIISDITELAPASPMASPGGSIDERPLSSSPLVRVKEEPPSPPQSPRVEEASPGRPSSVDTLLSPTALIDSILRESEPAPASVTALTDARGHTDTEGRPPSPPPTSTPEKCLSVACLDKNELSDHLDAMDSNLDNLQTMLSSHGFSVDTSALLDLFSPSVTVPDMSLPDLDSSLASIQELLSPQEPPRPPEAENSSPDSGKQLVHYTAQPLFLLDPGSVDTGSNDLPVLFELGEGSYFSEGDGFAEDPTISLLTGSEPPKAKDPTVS
Chain of ELF4 (Q99607 whole entry): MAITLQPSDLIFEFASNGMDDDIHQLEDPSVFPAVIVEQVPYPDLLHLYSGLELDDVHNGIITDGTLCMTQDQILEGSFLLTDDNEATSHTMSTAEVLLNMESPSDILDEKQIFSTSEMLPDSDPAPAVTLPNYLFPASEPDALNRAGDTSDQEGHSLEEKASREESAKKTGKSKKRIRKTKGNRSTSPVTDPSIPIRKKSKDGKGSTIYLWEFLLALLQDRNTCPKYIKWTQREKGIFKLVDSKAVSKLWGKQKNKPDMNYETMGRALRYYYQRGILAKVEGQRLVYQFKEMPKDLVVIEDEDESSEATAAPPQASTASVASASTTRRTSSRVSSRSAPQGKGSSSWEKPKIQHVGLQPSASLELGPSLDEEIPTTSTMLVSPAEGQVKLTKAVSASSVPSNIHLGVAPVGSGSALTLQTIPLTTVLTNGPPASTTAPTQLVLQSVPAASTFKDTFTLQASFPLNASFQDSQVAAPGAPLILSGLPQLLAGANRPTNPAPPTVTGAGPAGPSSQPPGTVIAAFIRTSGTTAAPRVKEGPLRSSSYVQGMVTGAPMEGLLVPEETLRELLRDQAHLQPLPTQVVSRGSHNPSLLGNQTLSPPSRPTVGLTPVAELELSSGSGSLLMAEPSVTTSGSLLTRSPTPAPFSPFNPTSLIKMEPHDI
Chain of ETV1 (P50549 whole entry): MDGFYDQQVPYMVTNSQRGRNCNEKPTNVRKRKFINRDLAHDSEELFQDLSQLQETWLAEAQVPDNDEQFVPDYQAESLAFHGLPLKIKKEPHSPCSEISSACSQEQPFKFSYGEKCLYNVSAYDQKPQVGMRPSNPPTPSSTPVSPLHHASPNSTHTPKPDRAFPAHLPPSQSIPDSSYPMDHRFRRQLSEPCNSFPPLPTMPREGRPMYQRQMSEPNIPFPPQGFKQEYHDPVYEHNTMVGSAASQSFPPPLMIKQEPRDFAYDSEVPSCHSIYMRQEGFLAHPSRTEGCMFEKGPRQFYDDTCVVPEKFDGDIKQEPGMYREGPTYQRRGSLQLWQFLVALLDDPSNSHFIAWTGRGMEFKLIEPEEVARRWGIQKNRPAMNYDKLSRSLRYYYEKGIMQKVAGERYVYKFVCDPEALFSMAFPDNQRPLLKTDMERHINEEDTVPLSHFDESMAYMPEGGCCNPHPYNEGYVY
Chain of ETV5 (P41161 whole entry): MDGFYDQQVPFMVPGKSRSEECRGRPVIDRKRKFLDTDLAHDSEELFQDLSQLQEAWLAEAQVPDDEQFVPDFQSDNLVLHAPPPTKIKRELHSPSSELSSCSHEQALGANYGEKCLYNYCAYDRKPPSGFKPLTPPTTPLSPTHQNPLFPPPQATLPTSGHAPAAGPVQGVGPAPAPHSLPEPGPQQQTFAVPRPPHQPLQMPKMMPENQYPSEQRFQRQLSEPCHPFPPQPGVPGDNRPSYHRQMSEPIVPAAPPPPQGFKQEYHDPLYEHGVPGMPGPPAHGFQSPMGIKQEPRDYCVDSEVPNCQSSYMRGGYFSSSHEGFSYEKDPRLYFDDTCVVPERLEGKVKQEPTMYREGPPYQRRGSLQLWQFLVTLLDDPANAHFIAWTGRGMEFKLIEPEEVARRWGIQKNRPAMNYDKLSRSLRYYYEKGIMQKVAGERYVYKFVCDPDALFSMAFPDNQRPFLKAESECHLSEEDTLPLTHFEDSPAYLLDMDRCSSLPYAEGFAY
Chain of ETV6 (P41212 whole entry): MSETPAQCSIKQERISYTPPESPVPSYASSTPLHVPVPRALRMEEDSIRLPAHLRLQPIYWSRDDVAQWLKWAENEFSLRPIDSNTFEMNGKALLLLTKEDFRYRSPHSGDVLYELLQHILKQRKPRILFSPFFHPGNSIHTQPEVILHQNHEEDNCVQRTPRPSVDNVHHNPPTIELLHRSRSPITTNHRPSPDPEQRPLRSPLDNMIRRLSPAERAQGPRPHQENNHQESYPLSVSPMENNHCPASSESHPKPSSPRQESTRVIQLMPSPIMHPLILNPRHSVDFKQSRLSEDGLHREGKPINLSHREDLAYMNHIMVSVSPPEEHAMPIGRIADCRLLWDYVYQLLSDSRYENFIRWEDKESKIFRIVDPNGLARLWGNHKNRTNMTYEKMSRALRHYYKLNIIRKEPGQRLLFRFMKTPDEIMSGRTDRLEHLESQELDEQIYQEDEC

Take CAAAAT: the binding signal in the test with FEV is 1.17 fold enrichment (6-mer frequency, TF over GST control); with ETV5 it was 1.22 fold enrichment (6-mer frequency, TF over GST control); with HSF1, 1.2 fold enrichment (6-mer frequency, TF over GST control); in the test with SPIC, 1.16 fold enrichment (6-mer frequency, TF over GST control); with ELF4 it was 1.25 fold enrichment (6-mer frequency, TF over GST control); with ELK4, 1.23 fold enrichment (6-mer frequency, TF over GST control). The binding signal was 1.28 fold enrichment (6-mer frequency, TF over GST control) with ETV2; 1.2 fold enrichment (6-mer frequency, TF over GST control) with ELF3; 1.22 fold enrichment (6-mer frequency, TF over GST control) with CRX; 1.25 fold enrichment (6-mer frequency, TF over GST control) with ETV1; 1.33 fold enrichment (6-mer frequency, TF over GST control) with ERF; 1.19 fold enrichment (6-mer frequency, TF over GST control) in the test with ETV3L. Further, the binding signal was 1.2 fold enrichment (6-mer frequency, TF over GST control) in the test with ETS2; 1.1 fold enrichment (6-mer frequency, TF over GST control) in the test with SPDEF; 1.28 fold enrichment (6-mer frequency, TF over GST control) with ETV7; 1.13 fold enrichment (6-mer frequency, TF over GST control) in the test with ELF5; 1.12 fold enrichment (6-mer frequency, TF over GST control) in the test with ETV3; 1.26 fold enrichment (6-mer frequency, TF over GST control) with ETV6.
